Measurements taken from PubChem BioAssay (NCI).
Several values for one entry are separate records, joined by “and”; a condition that tells them apart may be missing. Identical values can stand only once. About 79,000 compounds went through this panel and 15% of them were active in at least one assay; those are over-represented in the sample as a whole. Activity calls are given as the source filed them. Cut-off read from the data, not from the text of the source: active = growth inhibition above about 70%; inactive = the rest.

Legend:
[1] = NCI Yeast Anticancer Drug Screen. Data for the rad50 strain (AID 155);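 note: 0% = growth of vehicle-only cultures of the same strain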; settings: S. cerevisiae rad50 strain growth inhibition, active compounds read high
In short: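 A DNA repair-deficient yeast mutant serves as the test organism; compound-induced growth inhibition is calculated against vehicle-treated cells.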

[2] = NCI Yeast Anticancer Drug Screen. Data for the mec2-1 strain (AID 157); settings: S. cerevisiae mec2-1 strain, active compounds read high
In short: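 Readout is yeast growth inhibition, normalised to vehicle-treated controls, in the mec2-1 strain exposed to compound.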

[3] = NCI Yeast Anticancer Drug Screen. Data for the sgs1 mgt1 strain (AID 161);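 note: 0% = growth of cultures given vehicle only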; settings: S. cerevisiae sgs1 mgt1 strain, active compounds read high
In short: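 Growth of a repair-deficient yeast mutant was monitored after compound treatment and expressed as inhibition relative to vehicle-treated cultures.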

[4] = NCI Yeast Anticancer Drug Screen. Data for the cln2 rad14 strain (AID 165);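 note: 0% = growth equal to vehicle treated cultures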; settings: S. cerevisiae cln2 rad14 strain, active compounds read high
In short: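 Relative to vehicle controls, growth inhibition of compound-treated cln2 rad14 yeast was recorded.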

[5] = NCI Yeast Anticancer Drug Screen. Data for the bub3 strain (AID 167); settings: S. cerevisiae bub3 mutant strain, active compounds read high
In short: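 Inhibition values come from growth of compound-treated mutant yeast normalised to vehicle-treated controls.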

[6] = NCI Yeast Anticancer Drug Screen. Data for the mlh1 rad18 strain (AID 175); settings: S. cerevisiae mlh1 rad18 strain growth inhibition, active compounds read high
In short: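 Test agents were incubated with a yeast strain of defined genotype (DNA damage repair defect). Inhibition of growth was derived by comparison with vehicle-exposed cultures.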

[7] = at 5.0 µM (retest, dose inferred, filed as 0.5)
[8] = at 50.0 µM (retest, dose inferred, filed as 5.0)

Measured: growth inhibition

CCC[CH2][Sn]1([CH2]CCC)[O]C(=O)c2cccnc2[O]1
active: [1]; [8] 94% | [1]; at 50.0 µM 85.3% | [2]; [8] 97% | [2]; at 50.0 µM 85.5% | [3]; [8] 97% | [3]; at 50.0 µM 85.3% | [4]; [8] 93% | [4]; at 50.0 µM 78.4% | [5]; [8] 97% | [5]; at 50.0 µM 87.7% | [6]; [8] 97% | [6]; at 50.0 µM 84.5%
inactive: [1]; [7] 34% | [2]; [7] 31% | [3]; [7] 42% | [4]; [7] 22% | [5]; [7] 47% | [6]; [7] 51%

[O-][n+]1onc2ccccc21
active: [1]; [8] 99% | [1]; at 50.0 µM 98.3% | [2]; [8] 99% | [3]; [8] 99% | [4]; [8] 99% | [4]; at 50.0 µM 97.7% | [5]; [8] 99% | [6]; [8] 99% | [6]; at 50.0 µM 98.2%
inactive: [1]; [7] 47% | [2]; [7] 30% | [2]; at 50.0 µM 52% | [3]; [7] 29% | [3]; at 50.0 µM 49.9% | [4]; [7] 34% | [5]; [7] 38% | [5]; at 50.0 µM 46.7% | [6]; [7] 63%

Cc1ccc(N=P(c2ccccc2)(c2ccccc2)c2ccccc2)cc1.[I][Hg][I]
active: [1]; [7] 99% | [1]; [8] 99% | [1]; at 50.0 µM 94.7% | [2]; [7] 100% | [2]; [8] 100% | [2]; at 50.0 µM 99.7% | [3]; [7] 100% | [3]; [8] 99% | [3]; at 50.0 µM 98.9% | [4]; [7] 99% | [4]; [8] 99% | [4]; at 50.0 µM 99% | [5]; [7] 99% | [5]; [8] 98% | [5]; at 50.0 µM 98.3% | [6]; [7] 99% | [6]; [8] 99% | [6]; at 50.0 µM 99.3%

S=P(Nc1ccccc1)(Oc1ccccc1)c1ccccc1 (configuration not stated)
inactive: [1]; [7] -1% | [2]; [7] 5% | [3]; [7] 3% | [4]; [7] -1% | [5]; [7] 1% | [6]; [7] 6%
active: [1]; [8] 90% | [1]; at 50.0 µM 93.8% | [2]; [8] 91% | [2]; at 50.0 µM 94.5% | [3]; [8] 90% | [3]; at 50.0 µM 93.3% | [4]; [8] 87% | [4]; at 50.0 µM 91% | [5]; [8] 88% | [5]; at 50.0 µM 92.4% | [6]; [8] 88% | [6]; at 50.0 µM 92.7%

CC(C)COP(=O)(OCC(C)C)C(=O)Nc1ccc(Cl)cc1
active: [1]; [8] 80% | [3]; [8] 89% | [6]; [8] 79%
inactive: [1]; [7] -1% | [1]; at 50.0 µM 57.1% | [2]; [7] -19% | [2]; [8] 44% | [2]; at 50.0 µM 15.2% | [3]; [7] 11% | [3]; at 50.0 µM 24.9% | [4]; [7] 9% | [4]; [8] 49% | [4]; at 50.0 µM 22.6% | [5]; [7] -2% | [5]; [8] 58% | [5]; at 50.0 µM 25.1% | [6]; [7] 2% | [6]; at 50.0 µM 33.6%

[C](#Cc1ccccc1)[Hg][C]#Cc1ccccc1
active: [1]; [8] 99% | [1]; at 50.0 µM 98.8% | [2]; [7] 94% | [2]; [8] 99% | [2]; at 50.0 µM 98.8% | [3]; [7] 94% | [3]; [8] 100% | [3]; at 50.0 µM 99% | [4]; [8] 99% | [4]; at 50.0 µM 84.9% | [5]; [8] 99% | [5]; at 50.0 µM 98.3% | [6]; [8] 99% | [6]; at 50.0 µM 98.8%
inactive: [1]; [7] 65% | [4]; [7] 26% | [5]; [7] 21% | [6]; [7] 24%

Oc1c(Cl)c(Cl)c(Cl)c(Cl)c1Cl (tested in a mixture with another compound)
active: [1]; [8] 99% | [1]; at 50.0 µM 99.2% and 99% and 98.8% | [2]; [8] 99% and 100% | [2]; at 50.0 µM 99.4% and 99.2% and 99.7% | [3]; [8] 99% | [3]; at 50.0 µM 99.4% and 99.3% and 99.2% | [4]; [8] 99% and 98% | [4]; at 50.0 µM 97.2% and 99.2% and 98.5% | [5]; [8] 99% | [5]; at 50.0 µM 99.5% and 99.3% | [6]; [8] 99% | [6]; at 50.0 µM 99.2% and 99%
inactive: [1]; [7] 56% and 41% and 27% | [2]; [7] 28% and 24% and -7% | [3]; [7] 58% and 44% and 23% | [4]; [7] 42% and 28% and 16% | [5]; [7] 30% and 29% and 1% | [6]; [7] 56% and 46% and 23%

CCC[CH2][Sn][Cl]
active: [1]; [7] 99% | [1]; [8] 98% | [1]; at 50.0 µM 98.2% | [2]; [7] 100% | [2]; [8] 98% | [2]; at 50.0 µM 98.7% | [3]; [7] 99% | [3]; [8] 99% | [3]; at 50.0 µM 98.8% | [4]; [7] 99% | [4]; [8] 98% | [4]; at 50.0 µM 97.7% | [5]; [7] 99% | [5]; [8] 97% | [5]; at 50.0 µM 98.1% | [6]; [7] 99% | [6]; [8] 98% | [6]; at 50.0 µM 97.4%

O=C(Nc1ccccc1)OC(C[N+](=O)[O-])C(Cl)(Cl)Cl (configuration not stated)
inactive: [1]; [7] 12% | [2]; [7] 10% | [3]; [7] 5% | [4]; [7] 10% | [4]; at 50.0 µM 42.6% | [5]; [7] 2% | [6]; [7] 11%
active: [1]; [8] 99% | [1]; at 50.0 µM 99.3% | [2]; [8] 100% | [2]; at 50.0 µM 95.8% | [3]; [8] 99% | [3]; at 50.0 µM 99.1% | [4]; [8] 91% | [5]; [8] 100% | [5]; at 50.0 µM 99.2% | [6]; [8] 99% | [6]; at 50.0 µM 99.2%
